Compound activity: PubChem, National Center for Advancing Translational Sciences (NCATS)
Shown are actives, neighbours in structure and some others; about 21% of the full set was active somewhere.
RORgamma inh – ROR gamma (mouse) transcription inhibition. P51450. Drosophila S2 Gal4-RORgamma UAS-luciferase reporter, 20 h. Potency, µM (series often up to 53.6 µM), without a hit: top-dose activity change, negative = inhibition, hits mostly inhibitors. actives 5.4% (n = 310,000). AID 2551; also: potency is read from the fitted curve at half-maximal effect; nearly all actives have a fitted effect of over 60% in size
Target sequence (P51450 whole entry, looked up, the tested form may be a part): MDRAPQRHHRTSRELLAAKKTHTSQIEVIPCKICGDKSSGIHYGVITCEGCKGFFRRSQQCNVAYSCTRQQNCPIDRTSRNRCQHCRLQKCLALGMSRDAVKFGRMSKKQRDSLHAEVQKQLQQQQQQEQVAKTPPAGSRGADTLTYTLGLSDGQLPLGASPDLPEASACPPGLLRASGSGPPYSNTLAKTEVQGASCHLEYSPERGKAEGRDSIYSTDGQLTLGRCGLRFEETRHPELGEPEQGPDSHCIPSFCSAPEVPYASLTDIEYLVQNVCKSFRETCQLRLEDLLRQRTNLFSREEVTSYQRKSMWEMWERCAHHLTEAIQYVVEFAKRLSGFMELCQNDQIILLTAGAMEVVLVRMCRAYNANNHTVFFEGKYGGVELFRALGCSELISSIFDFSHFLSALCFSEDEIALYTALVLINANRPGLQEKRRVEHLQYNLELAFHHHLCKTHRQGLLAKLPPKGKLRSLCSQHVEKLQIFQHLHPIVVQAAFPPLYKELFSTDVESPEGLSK
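Using a luciferase readout, inhibitors were identified by reduced reporter activity in Drosophila cells coexpressing a copper-inducible Gal4–ROR gamma fusion and UAS-driven Photinus luciferase, incubated 20 hr after 700 uM copper sulfate.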
TDP1 cell noCPT – qHTS for Inhibitors of human tyrosyl-DNA phosphodiesterase 1 (TDP1): qHTS in cells in absence of CPT. DT40 Tdp1-/- hTDP1 cells, no CPT, ATP luminescence, 48 h. Potency, µM (highest dose often 46.2 µM), for the others: at the highest dose activity change, negative = growth inhibition, hits mostly inhibitors. actives 15% (n = 420,000). AID 686978, 2013; also: potency is read from the fitted curve at half-maximal effect; nearly all actives have a fitted effect of over 55% in size
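Chicken DT40 Tdp1-/- cells stably complemented with human TDP1 were seeded at 400 cells/well with DMSO in place of 20 nM camptothecin. After compound pinning, cells grew at least 48 hr at 37 °C; viability read by CellTiter-Glo luminescence.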
IL1B secr inh – inflammasome signaling inhibition, IL-1 beta readout; THP-1 LPS/ATP IL-1B secretion, AlphaLISA, 16 h; hits give low values; activity change, % at 57.5 µM; actives 4.7% (n = 360,000); AID 743279; in the data active = activity change below about -50%; inconclusive = mostly about -30% to -49%
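THP-1 cells pretreated 1 hr with compounds (up to 57.5 uM final), then stimulated with LPS (250 ng/mL final) plus ATP (1.25 mM final); secreted IL-1B measured by AlphaLISA after 16 hr, decreased signal indicating inhibition.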
TDP1 cell CPT – DT40-hTDP1 cell growth loss with CPT; chicken DT40 Tdp1-/-;hTDP1 cells + 20 nM CPT, ATP luminescence, 48 h; Potency, µM (doses to about 46.2 µM), inactives show at the top dose activity change, negative = growth inhibition, usual class: inhibitors; actives 12% (n = 420,000); AID 686979; also: potency is read from the fitted curve at half-maximal effect; nearly all actives have a fitted effect of over 55% in size
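Chicken DT40 Tdp1-/- cells stably complemented with human TDP1 were seeded at 400 cells/well in medium containing 20 nM camptothecin, exposed to pin-transferred compounds, and grown at 37 °C for at least 48 hr. Viability was read as ATP luminescence.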
VP16 counter – Gal4-VP16 reporter inhibition counter-screen; AID 2546; Potency, µM (series often up to 53.6 µM), for the others: at the top dose activity, negative = inhibition, hits mostly inhibitors; actives 3.5% (n = 310,000); Drosophila S2 Gal4-VP16 UAS-luciferase, luminescence, 20 h;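 also: Gal4-VP16 expression switched on by copper sulfate through the metallothionein promoter; potency is read from the fitted curve at half-maximal effect; nearly all actives have a fitted effect of over 50% in size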
ELG1 DNA repair – inhibitors of ELG1-dependent DNA repair in HEK293T cells; AID 504467; Potency, µM (titrated, usually from 46.1 µM), without a hit: at the highest dose activity change, negative = inhibition, usual class: inhibitors; HEK293T ELG1-luciferase reporter, luminescence, 16 h; DNA damage induced by 5-fluorouridine; actives 2.3% (n = 330,000); also: potency is read from the fitted curve at half-maximal effect; nearly all actives have a fitted effect of over 55% in size
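In this reporter screen, reduction of luminescence relative to DMSO vehicle indicated activity. Compounds and 5-fluorouridine were added together to 2,000 cells per well, incubated for 16 hr at 37 °C, then developed with ONE-Glo.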
Numbers without * were called inactive; ? = inconclusive; · = no result shown; [ ] = dose if it differs, or a comment. Unless noted, calls follow the shape of the dose curve; as a rule, active = well fitted curve in the direction sought with a large enough effect; inconclusive = small, poorly fitted or top-dose-only effect, or another doubt; inactive = no such curve, though single readings can be large; an effect the other way counts as inactive or inconclusive. % is scaled to controls: 0 for no effect and ±100 for the full control effect.

SMILES | RORgamma inh | TDP1 cell noCPT | IL1B secr inh | TDP1 cell CPT | VP16 counter | ELG1 DNA repair
C#CCN(CC(=O)OCC)S(=O)(=O)CCNC1CC1 | · | -4% | 23 | -15% | · | ·
CC(=O)c1c(C)[nH]c(C(=O)CSc2nnc(-c3cccs3)n2Cc2ccccc2)c1C | 1% | ? | -17 | ? | 1% | ?
COc1ccc(CS(=O)(=O)CC(C)(O)c2ccc(Cl)cc2)cc1 (stereo not drawn) | -5% | 1% | -14 | -27% | -3% | -12%
CC(C)CC1CCCCC1OC(=O)C[N+]1(C)CCCCC1 (stereo not drawn) | 21% | 10µM* | -19 | ? | -7% | ?
Cc1ccccc1NC(=O)CSc1nc2ccc(NC(=O)c3ccco3)cc2s1 | · | 21µM* | · | 16µM* | · | ·
COc1cc(/C=N/Nc2ccc([N+](=O)[O-])cc2S(=O)(=O)N2CCOCC2)cc(OC)c1OC | -17% | ? | 26 | 4% | 5% | ?
C=CCC[C@@H](Cc1ccc(F)cc1)C(=O)OC[C@H]1CCCN1C(=O)[C@@H](CC=C)CC(=O)N[C@H](CO)Cc1ccccc1 | · | ? | -19 | ? | · | ?
C=CCN(c1ccccc1OC)S(=O)(=O)c1cccc(C(=O)NCc2cccs2)c1 | · | 18µM* | -14 | 15µM* | · | -1%
CC1CC(C)(C)NC(=S)N1CCCC(=O)Nc1ccc(F)cc1 (stereo not drawn) | 13µM* | 18µM* | -2 | -26% | ? | -1%
CCOc1ccccc1NC(=O)CN1Cc2ccccc2C1=O | · | 2% | · | 5% | · | ·
Cc1cc(=O)n(CC(=O)Nc2ccc([N+](=O)[O-])cc2)c(-n2nc(C)cc2C)n1 | · | 21µM* | · | 18µM* | · | ·
O=C(c1cc(-c2cccs2)nc2ccccc12)N1CCN(CCO)CC1 | · | -2% | -1 | 4% | · | -10%
COc1cccc(CN2CC(C(=O)NCc3ccc(C)o3)CCC2=O)c1 (stereo not drawn) | -17% | 13% | 0 | -9% | 3% | 15%
Fc1ccc(C(c2nnnn2C2CCCC2)N2CCN(Cc3ccccc3)CC2)cc1 (stereo not drawn) | 11% | ? | -54* | 18µM* | 5% | -2%
CC(=O)c1ccc(N2CCN(C(=O)CCS(=O)(=O)c3ccc(C)cc3)CC2)cc1 | 30% | 15µM* | 14 | ? | 11% | -8%
COc1ccc(OCC(=O)Nc2ccc3c(c2)nc(CN2CCCC2)n3C)cc1 | -24% | ? | -11 | ? | -7% | -2%
Cn1ccc(C(=O)N/N=C/c2ccncc2)n1 | · | 15% | 10 | -1% | · | 14%
Cc1ccc(Cc2cnc(NC(=O)/C(C#N)=C/c3ccc(-c4ccc([N+](=O)[O-])cc4)o3)s2)cc1 | 2.2µM* | ? | 13 | -5% | 0% | 18%
NS(=O)(=O)c1ccc(CCNCC(=O)N2CCC(Cc3ccccc3)CC2)cc1 | 7% | 1% | ? | -26% | 5% | ?
CCOC(=O)c1c(C)[nH]c(C)c1C(=O)CSc1nc2ccccc2n1CCOC | ? | ? | 0 | ? | ? | -26%
Cc1cc2[nH]c(=O)c(=O)[nH]c2cc1S(=O)(=O)N(C)C1CCCCC1 | -2% | 21µM* | 36 | 21µM* | 1% | -9%
C[C@H](CO)N1C[C@H](C)[C@@H](CN(C)S(C)(=O)=O)Oc2c(NC(=O)Nc3ccc(C(F)(F)F)cc3)cccc2C1=O | · | ? | -2 | 23µM* | · | 8%
COc1ccc(/C=C/C(=O)OC2CCCCC2CN(C)C)cc1 (stereo not drawn) | -10% | -5% | ? | 0% | 0% | -1%
NS(=O)(=O)c1ccc(NC(=O)CSC2CCCCC2)cc1 | 2% | 29µM* | 8 | 16µM* | 23% | 27%
O=C(NCC(=O)N1CCN(Cc2c(F)cccc2Cl)CC1)c1cccc(Cl)c1 | · | 16µM* | -8 | 6.5µM* | · | -16%
SMILES | RORgamma inh | TDP1 cell noCPT | IL1B secr inh | TDP1 cell CPT | VP16 counter | ELG1 DNA repair
Cc1ccc(C(=O)C(C)OC(=O)CCN2C(=O)C3C4C=CC(C5CC45)C3C2=O)cc1 (stereo not drawn) | 10% | 6% | 24 | 9% | 5% | -5%
CCn1c(O)c(N=Nc2ccc(Cl)c(C(=O)O)c2)c2ccccc21 | 5% | ? | -5 | ? | ? | 15%
Cn1c(=O)c2[nH]c(CCCCCCCc3nc4ccccc4[nH]3)nc2n(C)c1=O | · | 13µM* | -19 | 23µM* | · | ·
CCc1cc(C(=O)OCC(=O)N2CCC(c3ccccc3)=N2)sc1C | -7% | -11% | -1 | -17% | 7% | 1%
CC(C)C[C@H](NC(=O)[C@H](CO)NC(=O)CNC(=O)[C@H](CCCCN)NC(=O)[C@H](CCCN=C(N)N)NC(=O)[C@H](C)NC(=O)[C@H](Cc1ccccc1)NC(=O)[C@@H](N)CCCN=C(N)N)C(=O)N[C@@H](CCCN=C(N)N)C(=O)N[C@@H](CCC(N)=O)C(=O)N[C@@H](CCCCN)C(=O)N[C@@H](CC(N)=O)C(=O)N[C@H](C(=O)O)C(C)C | 32% | · | · | · | 0% | ·
CN=C1C=CC(=C(c2ccc(N(C)C)cc2)c2ccc(N(C)C)cc2)C=C1 | ? | 0.21µM* | · | 0.21µM* | 2.5µM* | ·
Cc1ccccc1N1CCN(Cc2nc(Cc3ccccc3)no2)CC1 | 22% | ? | 4 | ? | 6% | 0%
COc1ccc(CN2CCN(C(=O)c3ccc(S(=O)(=O)NCc4ccco4)cc3)CC2)cc1 | · | 18µM* | -1 | ? | · | 0%
O=C(Cn1nc(-c2ccccc2)nc(Cc2ccccc2)c1=O)Nc1ccccc1 | · | -20% | · | -8% | · | ·
COc1ccc(CNC(=O)C2CCCN(c3nccc(C)n3)C2)cc1 (stereo not drawn) | -1% | ? | -5 | -14% | -14% | -22%
O=C(Nc1ccc2c(c1)N(S(=O)(=O)c1cccs1)CCC2)c1c(F)cccc1Cl | · | ? | -12 | ? | · | ?
CCOc1cccc2sc(N(CCCN(C)C)C(=O)c3ccc(C(=O)c4ccccc4)cc3)nc12 | ? | -5% | -88* | ? | -26% | 3%
COc1ccc2c(c1)CCN1C2CCN2C(=O)CCC21 (stereo not drawn) | -2% | 0% | 1 | 16% | 4% | 8%
O=C(Nc1ccc(N=Nc2ccccc2)cc1)c1ccccc1Cl | -3% | -28% | -67* | ? | -1% | ?
CC(=O)Nc1ccc(CN(C)c2c(C)nc3ccc(C(=O)N(C)Cc4ccco4)cn23)cc1 | · | ? | 10 | 16µM* | · | ·
